The values that follow come from PubChem BioAssay (NCATS).

Inconclusive results are not listed. Unmarked numbers belong to inactive results. Active and inactive are the calls of the source. Calls follow the shape of the dose curve; as a rule, active = well fitted inhibition curve with a large enough effect; inconclusive = small, poorly fitted or top-dose-only effect; inactive = flat fitted curve, though single readings scatter. Where a SMILES comes first, the peptide text is derived from it. Bridges are numbered along the chain shown (N, C = ends).

Experiment [1] has as its target Glutathione peroxidase 1 (Homo sapiens) (UniProt P07203). Briefly: Primary qHTS Assay for Inhibitors of Recombinant Selenoprotein Glutathione Peroxidase 1 (GPX1) (AID 1845191). The procedure, abridged:
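10 nM GPX1 + cpd, 30 min RT; start w/ 1 mM GSH, 0.5 mM cumene hydroperoxide, 0.5 mM NADPH, 100 nM GR, 0.01% BSA; buffer 50 mM Tris-HCl pH 7.5, 2 mM EDTA, 150 mM NaCl; Fl 340/450, 0 & 15 min.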
For orientation: Quantitative high-throughput screening tests each substance at several concentrations.

The target of experiment [2] is Phospholipid hydroperoxide glutathione peroxidase GPX4 (Homo sapiens) (UniProt P36969). Briefly: Primary qHTS Assay for Inhibitors of Recombinant Selenoprotein Glutathione Peroxidase 4 (GPX4) (AID 1845192). As to activity change, negative = inhibition: series mostly up to about 50 µM. In short, it runs like this: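 NADPH consumption, followed by fluorescence at 340/450 nm between 0 and 15 min, reports GPX4 activity via coupled glutathione reductase (100 nM). Enzyme 200 nM was pre-exposed to compound 30 min; 0.5 mM cumene hydroperoxide and 1 mM GSH served as substrates.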
% is scaled to controls: 0 for no effect and ±100 for the full control effect; potency is read from the fitted curve at half-maximal effect.
Also: nearly all actives have a fitted effect of over 65% in size.

Glutathione peroxidase 1 (Homo sapiens), sequence (P07203 whole entry, looked up): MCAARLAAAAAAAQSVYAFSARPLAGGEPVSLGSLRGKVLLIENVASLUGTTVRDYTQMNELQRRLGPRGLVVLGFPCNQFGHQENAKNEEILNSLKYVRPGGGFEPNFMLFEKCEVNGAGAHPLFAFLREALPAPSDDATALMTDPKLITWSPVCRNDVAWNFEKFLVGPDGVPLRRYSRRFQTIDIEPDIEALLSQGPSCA
Phospholipid hydroperoxide glutathione peroxidase GPX4 (Homo sapiens), sequence (P36969 whole entry, looked up): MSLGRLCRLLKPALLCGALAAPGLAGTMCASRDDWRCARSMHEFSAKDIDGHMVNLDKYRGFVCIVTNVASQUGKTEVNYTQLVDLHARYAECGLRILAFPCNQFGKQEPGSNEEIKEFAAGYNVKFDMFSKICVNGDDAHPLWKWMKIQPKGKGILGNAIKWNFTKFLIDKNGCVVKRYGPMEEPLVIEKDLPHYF

Consider `CCCCCCCCCCCCOC(=O)CS(=O)(=O)O`, for which, in experiment [1], the Potency entry was “inactive”. Also, the Potency in experiment [2] was 14.1 µM (active).
Turning to `Cc1cc(O)ccc1C(C)(C)C`, the Potency entry in experiment [1] and in experiment [2] was “inactive” each time.
With `CC(C)(C)NCC(O)COc1ccccc1C1CCCC1` (centres undefined), the Potency result in experiment [1] and in experiment [2] was “inactive” in each case.
As for `CCCCCC(O)/C=C/[C@@H]1C(CCCCCCC(=O)O)C(=O)C[C@@H]1O` (some centres undefined), the Potency result in experiment [1] and in experiment [2] was “inactive” each time.
Turning to `CCCCCCCCCCCCCCCCCC(=O)NCCCC[C@H](NC(=O)CC[C@@H](NC(=O)[C@H](C)NC(=O)[C@@H](C)O[C@H]1[C@H](O)[C@@H](CO)OC(O)[C@@H]1NC(C)=O)C(N)=O)C(=O)O` (some centres undefined), the Potency result in experiment [1] and in experiment [2] was “inactive” throughout.
On to `CCCN1C[C@H](C)[C@@H](O)[C@](C)(O)[C@@H](CC)OC(=O)[C@H](C)[C@@H](O[C@H]2C[C@@](C)(OC)[C@@H](O)[C@H](C)O2)C(C)[C@@H](O[C@@H]2O[C@H](C)C[C@H](N(C)C)[C@H]2O)[C@](C)(O)C[C@H]1C` (some centres undefined), for which the Potency entry in experiment [1] and in experiment [2] was “inactive” in each case.
For `CCCCC(CC)COc1ccc(-c2nc(-c3ccc(OC)cc3)nc(-c3ccc(OCC(CC)CCCC)cc3O)n2)c(O)c1` (centres undefined), in experiment [1], the activity, negative = inhibition was -11% [at 4.49 µM]. In experiment [2], the activity change, negative = inhibition was -23.8% [at 4.52 µM].
In the case of `C[N+]1(C)[C@@H]2CC(OC(=O)C(O)(c3cccs3)c3cccs3)C[C@H]1[C@H]1O[C@@H]12` (some centres undefined), the Potency entry in experiment [1] and in experiment [2] was “inactive” throughout.
For `Cc1cc2nc3c(=O)[nH]c(=O)nc-3n(C[C@H](O)[C@H](O)[C@H](O)COP(=O)(O)OP(=O)(O)OC[C@H]3O[C@@H](n4cnc5c(N)ncnc54)[C@H](O)[C@H]3O)c2cc1C`, the Potency result in experiment [1] and in experiment [2] was “inactive” each time.
Turning to `C[C@@H]1NC(=O)[C@@H]2CCCN2C(=O)[C@H](CC(N)=O)NC(=O)[C@@H]2CSSC[C@H](N)C(=O)N[C@H]3CSSC[C@H](NC1=O)C(=O)N[C@@H]([C@@H](C)O)C(=O)NCC(=O)N[C@H](C(=O)N[C@@H](Cc1ccc(O)cc1)C(=O)O)CSSC[C@H](NC(=O)[C@H](Cc1ccc(O)cc1)NC(=O)[C@H](CCC(=O)O)NC3=O)C(=O)N2` (H-CCEYCCNPACTGCY-OH; disulfide 1-6, 2-10, 5-13), the Potency entry in experiment [1] and in experiment [2] was “inactive” in each case.
`CCOc1ccc(Cc2cc([C@@]34OC[C@@](CO)(O3)[C@@H](O)[C@H](O)[C@H]4O)ccc2Cl)cc1`: the Potency entry in experiment [1] and in experiment [2] was “inactive” each time.
For `COCC1=C(C(=O)OC(C)OC(=O)OC(C)C)N2C(=O)[C@@H](NC(=O)/C(=N/OC)c3csc(N)n3)[C@H]2SC1` (some centres undefined), the results for the Potency in experiment [1] and in experiment [2] were 9.04 µM (active) and 10 µM (active), respectively.
Regarding `CC(OC(=O)NCC1(CC(=O)O)CCCCC1)OC(=O)C(C)C` (centres undefined), the Potency entry in experiment [1] and in experiment [2] was “inactive” throughout.
As for `CCCCCCCCCCCCCCCC(=O)OCC(=O)[C@@]1(O)[C@H](C)C[C@H]2[C@@H]3CCC4=CC(=O)C=C[C@]4(C)[C@@]3(F)[C@@H](O)C[C@@]21C`, the Potency entry in experiment [1] and in experiment [2] was “inactive” in each case.
Consider `CC(=O)OC1CC(OC2C(O)CC(OC3C(O)CC(OC4CCC5(C)C(CCC6C5CCC5(C)C(C7=CC(=O)OC7)CCC65O)C4)OC3C)OC2C)OC(C)C1O` (centres undefined), for which the Potency entry in experiment [1] and in experiment [2] was “inactive” each time.
Regarding `C#C[C@]1(O)CC[C@H]2[C@@H]3CCC4=CC(=O)CC[C@@H]4[C@H]3C(=C)C[C@@]21CC`, the Potency result in experiment [1] and in experiment [2] was “inactive” each time.
Take `CCCCCCCCCCCC(=O)OCN1C(=O)CCc2ccc(OCCCCN3CCN(c4cccc(Cl)c4Cl)CC3)cc21`: the Potency result in experiment [1] and in experiment [2] was “inactive” throughout.
On to `COc1cc2c(cc1OC)[C@H]1C[C@@H](OC(=O)[C@@H](N)C(C)C)[C@H](CC(C)C)CN1CC2`, for which the Potency result in experiment [1] and in experiment [2] was “inactive” throughout.
Take `CCCCCCCCCCCCCCCC(=O)OC1C(SC)OC(C(NC(=O)C2CC(CCC)CN2C)C(C)Cl)C(O)C1O` (centres undefined): the Potency entry in experiment [1] and in experiment [2] was “inactive” in each case.
Consider `CCC(=O)Oc1ccc2c(c1)CC[C@@H]1[C@H]2CC[C@]2(C)[C@@H](OC(=O)CC)CC[C@@H]12`, for which the Potency entry in experiment [1] and in experiment [2] was “inactive” throughout.
With `C[N+]1(C)C2CC[C@H]1CC(OC(=O)C(O)c1ccccc1)C2` (some centres undefined), the Potency result in experiment [1] and in experiment [2] was “inactive” throughout.
As for `CCC(c1ccccc1)c1c(O)c2ccccc2oc1=O` (centres undefined), the Potency entry in experiment [1] and in experiment [2] was “inactive” in each case.
Turning to `CC(=O)NC(C=O)C(O)C(O)[C@H](O)CO` (some centres undefined), the Potency result in experiment [1] and in experiment [2] was “inactive” each time.
`CN1N=C2CCN(C(=O)[C@H](COCc3ccccc3)NC(=O)C(C)(C)N)C[C@]2(Cc2ccccc2)C1=O`: the Potency result in experiment [1] and in experiment [2] was “inactive” in each case.
For `O=C1CCC(C(=O)O)N1` (centres undefined), the Potency result in experiment [1] and in experiment [2] was “inactive” throughout.
On to `O=C(OC1C[C@@H]2CC3C[C@@H](C1)N2CC3=O)c1c[nH]c2ccccc12` (some centres undefined), for which the Potency result in experiment [1] and in experiment [2] was “inactive” throughout.
Take `Cc1ncc([N+](=O)[O-])n1CCOC(=O)c1ccccc1`: the Potency entry in experiment [1] and in experiment [2] was “inactive” throughout.
Regarding `CNc1ncc(-c2ccc3c(=O)c(C(=O)O)cn(C4CC4)c3c2C)cc1C`, the Potency result in experiment [1] and in experiment [2] was “inactive” each time.
As to `CN[C@H]1C(=O)N[C@@H]2Cc3ccc(cc3)Oc3cc4cc(c3O[C@@H]3O[C@H](C(=O)O)[C@@H](O)[C@H](O)[C@H]3NC(=O)CCCCCCCCC(C)C)Oc3ccc(cc3Cl)[C@@H](O)[C@@H]3NC(=O)[C@H](NC(=O)[C@@H]4NC(=O)[C@@H](NC2=O)c2cc(cc(O)c2Cl)Oc2cc1ccc2O)c1ccc(O)c(c1)-c1c(O[C@H]2O[C@H](CO)[C@@H](O)[C@H](O)[C@@H]2O)cc(O)cc1[C@@H](C(=O)NCCCN(C)C)NC3=O`, the Potency result in experiment [1] and in experiment [2] was “inactive” in each case.
`CCCC[C@H](C)C[C@H](O)/C=C/[C@H]1[C@H](O)CC(=O)[C@@H]1CCCC/C=C/C(=O)O`: the Potency result in experiment [1] and in experiment [2] was “inactive” each time.
For the molecule `CCC1(C)OC(=O)N(C)C1=O` (centres undefined), the Potency result in experiment [1] and in experiment [2] was “inactive” in each case.
As for `CC1CCCC(C)N1C(=S)Nc1cccc(C(F)(F)F)c1` (centres undefined), the Potency in experiment [1] was 22.7 µM (active); in experiment [2], 11.2 µM (active).
For the molecule `O=C1[C@@H]2[C@H]3CC[C@H](C3)[C@@H]2C(=O)N1C[C@@H]1CCCC[C@H]1CN1CCN(c2nsc3ccccc23)CC1`, the Potency entry in experiment [1] and in experiment [2] was “inactive” in each case.
Turning to `CC(=O)OCC(=O)[C@@]1(O)[C@H](C)C[C@H]2[C@@H]3C[C@H](F)C4=CC(=O)C=C[C@]4(C)[C@@]3(F)[C@@H](O)C[C@@]21C`, the Potency result in experiment [1] and in experiment [2] was “inactive” throughout.
Regarding `CCCCCCCCCC(=O)OCCN1CCN(CCCN2c3ccccc3Sc3ccc(C(F)(F)F)cc32)CC1`, the Potency result in experiment [1] and in experiment [2] was “inactive” in each case.
`Cn1cc(OCC(O)CNC(C)(C)C)c2ccccc2c1=O` (centres undefined): the Potency entry in experiment [1] and in experiment [2] was “inactive” throughout.
As for `[2H]N[C@@H](Cc1ccccc1)C(=O)N1CCC[C@H]1C(=O)N[C@@H](CCCNC(=N)N)C(=O)N1CCC[C@H]1C(=O)NCC(=O)NCC(=O)NCC(=O)NCC(=O)N[C@@H](CC(N)=O)C(=O)NCC(=O)N[C@@H](CC(=O)O)C(=O)N[C@@H](Cc1ccccc1)C(=O)N[C@@H](CCC(=O)O)C(=O)N[C@@H](CCC(=O)O)C(=O)N[C@H](C(=O)N1CCC[C@H]1C(=O)N[C@@H](CCC(=O)O)C(=O)N[C@@H](CCC(=O)O)C(=O)N[C@@H](Cc1ccc(O)cc1)C(=O)N[C@@H](CC(C)C)C(=O)O)[C@@H](C)CC`, the outcome in experiment [1] was “inactive [at 9.52 µM]”; in experiment [2], “inactive [at 9.73 µM]”.
As for `COc1ccc(CC(C)(C)NC[C@H](O)c2cc(O)cc3c2OCC(=O)N3)cc1`, the Potency result in experiment [1] and in experiment [2] was “inactive” in each case.
`CC[C@H]1[C@@H](O)[C@@H]2[C@H](CC[C@]3(C)[C@@H]([C@H](C)CCC(=O)O)CC[C@@H]23)[C@@]2(C)CC[C@@H](O)C[C@@H]12`: in experiment [1], the Potency entry is “inactive”. In addition, the Potency in experiment [2] is 11.2 µM (active).
In the case of `C[N+](C)(C)C1CCC(CC2CCC([N+](C)(C)C)CC2)CC1` (centres undefined), the Potency entry in experiment [1] and in experiment [2] was “inactive” each time.
`CC(C)OC(=O)CCC/C=C\C[C@@H]1[C@@H](/C=C/[C@@H](O)COc2cccc(C(F)(F)F)c2)[C@H](O)C[C@@H]1O`: the Potency entry in experiment [1] and in experiment [2] was “inactive” each time.
Take `CC(C=CC1=C(C)CCCC1(C)C)=CC=CC(C)=CC(=O)Oc1c(C)c(C)c2c(c1C)CC[C@@](C)(CCC[C@H](C)CCC[C@H](C)CCCC(C)C)O2`: the values for the outcome in experiment [1] and in experiment [2] were “inactive [at 4.49 µM]” and “inactive [at 4.52 µM]”, respectively.
